Data on twelve compounds can be found in PubChem BioAssay (NCATS).

Values joined by “and” are separate entries in the source; they are usually repeats but may differ in a detail not shown here. Equal values may be shown once. Results filed as inconclusive are left out. Active and inactive are the calls of the source. The call rests on the fitted dose curve; in most records, active means well fitted cell-killing curve with a large enough effect; inconclusive means small, poorly fitted or top-dose-only effect; inactive means no such curve, though single readings can be large or run the other way.
Potency means the concentration at half of the fitted maximal effect.

This experiment is described as follows: qHTS of pediatric cancer cell lines to identify multiple opportunities for drug repurposing: Confirmatory screen for SK-N-MC cells (AID 1347111).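 Further: cells exposed to compound for 48 h before the readout; nearly all actives have a fitted effect of over 70% in size.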 The conditions noted are these: SK-N-MC cell viability; series mostly up to 45.9 µM. The source says:
Drug repurposing or repositioning has been offered as a strategy for drug development in oncology programs. This approach has special potential for childhood cancers and other rare or orphan diseases, where the expected return on new drug development has been a disincentive to pharmaceuticals.
In this project we exploit the poly-pharmacology of drugs to discover new indications via phenotypic screening of a panel of 19 well-characterized cell lines derived from solid tumors seen in children and adolescents. The goal is to identify approved drugs with previously unrecognized anticancer properties that has the potential to reveal new mechanisms and biological processes involved in carcinogenesis or drug resistance. We employed a titration-based paradigm (quantitative high-throughput screening or qHTS), where all compounds were tested at multiple concentrations for their effect on cell viability. Concentration-response curves (CRCs) were derived directly from the primary screen, and both potency and efficacy values were used to identify compounds with robust bioactivity profiles. We screened the NIH Chemical Genomics Center (NCGC) Pharmaceutical Collection (NPC) and Mechanism Interrogation Plate (MIPE) small molecule collections of approved and investigational compounds against these cell lines; and measured metabolically active cells after 48 hours of compound treatment as a proxy for cell viability.
Assay Submitter: Nathalia J. Martinez, National Center for Advancing Translational Sciences, National Institutes of Health, Rockville, MD, USA; email: natalia.martinez@nih.gov
[1] Shen, M et al. Quantitative high-throughput phenotypic screening of pediatric cancer cell lines identifies multiple opportunities for drug repurposing. Oncotarget 2017 Dec 19;9(4):4758-4772. PMID 29435139.
The cells were obtained from University of North Carolina (UNC), Pediatric Preclinical Testing Program (PPT), and Coriell Institute (CI).
qHTS cell viability assay:
Cells were assayed in growth media at a density of 500-1,000 cells/well. Five microliters of cells were dispensed into 1,536-well, white, solid-bottom, TC-treated plates (Greiner Bio One) using a multidrop dispenser and incubated at 37 degrees C, 5% CO2, under a humidified atmosphere for 5 hours. Twenty-three nanoliters of compounds and controls (neutral control DMSO or positive control bortezomib at final concentration of 2.3 µM) were subsequently transferred by Kalypsys pintool. For primary screens, the MIPE collection was tested at 11-point dilutions (final concentrations range from 0.78 nM to 46 µM) and the NPC collection at 8-point dilutions (final concentrations range from 0.59nM to 46 µM). Compounds tested in follow-up screens were assayed at 11-point dilutions. Cells were incubated for 48 hours, followed by addition of 3 uL of CellTiter-Glo (Promega). After a 15 min incubation at room temperature, samples were analyzed for luminescence intensity using a ViewLux High-throughput CCD imager equipped with clear filters.
(In qHTS, concentration-response curves come from the screen itself.)
With `COC(=O)C1=CCCN(C)C1`, the Potency is 18.5 µM (active).

Consider `CC1Sc2c(C(=O)O)c(=O)c3cc(F)c(N4CCNCC4)cc3n21` (configuration not stated), for which the Potency is 14.7 µM (active). Regarding `CCc1ccc(C2CCNCC2)cc1`, the Potency result is “inactive”.

On to `CC[n+]1c(-c2ccccc2)c2cc(N)ccc2c2ccc(N)cc21`, for which the Potency is 2.08 µM (active). In the case of `COc1ccc2c(C(=O)c3ccc(Cl)cc3)c(C)n(CC(=O)O)c2c1`, the Potency is 10.4 µM (active). As for `ClC1=C(Cl)C2(Cl)C(CBr)CC1(Cl)C2(Cl)Cl` (configuration not stated), the Potency was 10.4 µM (active). Regarding `C[C@@H]1C[C@@H]([C@H](O)CC2CC(=O)NC(=O)C2)C(=O)[C@@H](C)C1`, the Potency is 928 nM (active) and 1.31 µM (active). Turning to `CN(C)C(=S)SSC(=S)N(C)C`, the Potency was 0.928 µM (active).

As to `CCCCCCCCCCCC[N+](C)(C)CCOc1ccccc1`, the Potency is 7.37 µM (active). For `Cc1ccc([N+](=O)[O-])[c]2c1[O][Hg]2`, the Potency was 0.233 µM (active). As to `CN1[C@@H]2CC[C@H]1CC(OC(=O)c1cc(Cl)cc(Cl)c1)C2` (some centres not stated), the Potency entry is “inactive”. In the case of `C[C@@H]1O[C@@H](O[C@@H]2C=C3CC[C@@H]4[C@H](CC[C@]5(C)[C@@H](c6ccc(=O)oc6)CC[C@]45O)[C@@]3(C)CC2)[C@H](O)[C@H](O)[C@H]1O` it was 0.0293 µM (active).
